Bioassay records: PubChem BioAssay, Broad Institute
MITF act: MITF TRPM1 promoter activation in melanoma cells. activation, % at 12.5 µM. actives 0.75% (n = 300,000). SK-MEL-5 TRPM1-promoter luciferase, 24 h; % of positive control, neutral wells = 0. AID 588334;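 active means mean activation of at least 80% with every replicate also reaching 80%; inconclusive means mean reaches 80% but some replicate falls short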
Wnt bcat act: activates Wnt/beta-catenin signaling in a reporter cell assay; activator, plate reader; activation, % at 9.35 µM; actives 1.2% (n = 300,000); in the data active means activation above about 30%, passing the limit was not always enough; inconclusive means no clear call, values can overlap the other calls
C2C12 statin: suppression of simvastatin myotoxicity; C2C12 myotubes + simvastatin, ATP luminescence, 48 h; scaled: DMSO 0, geranylgeraniol control 100; rescue of ATP level, % at 7.49 µM; actives 0.78% (n = 330,000); AID 602340;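 active means mean ATP rescue above about 67%, or every replicate alone reaching that limit, limit read from the data, passing the limit was not always enough; inconclusive means no clear call, values can overlap the other calls; inactive means mean under the limit and some replicate under it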;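 further: myotubes were challenged with 10 µM simvastatin during compound exposure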
esBAF inh: SWI/SNF esBAF complex inhibition; actives 2% (n = 350,000); mouse ES cells, Bmi1-luciferase knock-in reporter, 24 h; 100% = twice the neutral-well signal; AID 602393; reporter increase, % at 12.5 µM; in the data active means activation above about 40%; inconclusive means no clear call, values can overlap the other calls;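 further: a rise in the Bmi1 reporter signal indicates esBAF inhibition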
Of the large screens only hits and unclear results are named; the others gave an inactive call; ! = not confirmed by another sample. The list is not random: actives were taken first. Their share in the collection is about 3%.

O=C(COc1ccc2c(c1)CCC2)N1CCc2ccccc21	Wnt bcat act 60, esBAF inh 78 (no result: MITF act)
S=C(N=Nc1ccccc1)NNc1ccccc1	Wnt bcat act 44, esBAF inh 63
C[C@H](CO)N1C[C@H](C)[C@H](CN(C)Cc2ccc(-c3ccccc3)cc2)Oc2ccc(NC(=O)C3CC3)cc2C1=O	none (no result: MITF act, Wnt bcat act)
O=[N+]([O-])c1ccc(/C=N/N2CCCCC2)cc1	MITF act 106, esBAF inh 77
Clc1c(CSc2nc3ccccc3o2)nc2ccccn12	none (no result: Wnt bcat act)
CCCNC(=O)N1CC[C@@H]2[C@H]1c1cc(C#Cc3ccc(OC)cc3)ccc1N(C)[C@@H]2CO	none (no result: MITF act, Wnt bcat act)
C[C@H](CO)N1C[C@H](C)[C@@H](CN(C)C(=O)Nc2ccc3c(c2)OCO3)Oc2ccc(NC(=O)Nc3ccc(F)cc3)cc2CC1=O	none (no result: MITF act, Wnt bcat act)
C[C@@H]1CN([C@@H](C)CO)C(=O)c2cc(NC(=O)CCC(F)(F)F)ccc2O[C@@H](C)CCCCO[C@@H]1CN(C)C(=O)CCC(F)(F)F	none (no result: MITF act, Wnt bcat act, C2C12 statin)
Cc1ccc(-n2c(COc3ccccc3)nnc2SCC(=O)O)cc1	Wnt bcat act 62 (no result: MITF act)
C[C@H](CO)N1C[C@H](C)[C@H](CN(C)C(=O)C2CCC2)Oc2cc(C3=CCCC3)ccc2S1(=O)=O	none (no result: MITF act, Wnt bcat act)
COc1ccc(OCc2cc(C(=O)N3CCN(CC(=O)N(C)C)CC3)no2)c(Cl)c1	none
O=C(C[C@@H]1C=C[C@H](NS(=O)(=O)c2ccc(F)cc2)[C@H](CO)O1)NCc1ccc(Cl)c(Cl)c1	none (no result: MITF act, Wnt bcat act)
CCc1ccc(OCC(=O)N2CCc3ccccc32)cc1	esBAF inh 47
COc1cc(C)ccc1OCc1cc(C(=O)N2C[C@H]3CC[C@H]2C3)no1	none
O=C1N(Cc2ccccc2F)c2ccccc2C12OCCCO2	C2C12 statin 120
CC(c1ccco1)N(C(=O)COc1ccc(Cl)cc1)c1ccccn1 (stereo unspecified)	esBAF inh 72 (no result: Wnt bcat act)
Cc1nnc(CN(C)C(=O)c2cc(COc3ccc(C)c(C)c3)on2)o1	none
CO[C@@H]1CN(C)C(=O)c2cc(NC(=O)C3CC3)ccc2OC[C@H](C)N(C(=O)c2ccccc2)C[C@@H]1C	none (no result: MITF act, Wnt bcat act)
Nc1ccccc1C(=O)NN=Cc1cccc([N+](=O)[O-])c1	Wnt bcat act 39, esBAF inh inconclusive (no result: MITF act)
COc1ccc(OC)c(C2CC(c3ccccc3)=NN2C(=S)Nc2ccccc2)c1 (stereo unspecified)	none (no result: C2C12 statin, esBAF inh)
O=C(CNC(=O)c1ccc(Br)cc1)NC1CC1	none
Clc1ccc(C=NN2CCCCCC2)cc1Cl	Wnt bcat act 56 (no result: esBAF inh)
Cc1ccc(/C=N\Nc2cn[nH]c(=O)c2Cl)cc1	esBAF inh 53
Cc1ccc2nc(-c3ccc(N4C(=N)SC5CS(=O)(=O)CC54)cc3)sc2c1 (stereo unspecified)	MITF act 104 (no result: Wnt bcat act, C2C12 statin, esBAF inh)
Cc1noc(C)c1S(=O)(=O)Nc1ccc2c(c1)C(=O)N([C@H](C)CO)C[C@@H](C)[C@H](CN(C)CC1CCCCC1)OCCCC[C@@H](C)O2	none (no result: MITF act, Wnt bcat act)
C[C@@H]1CN([C@@H](C)CO)C(=O)c2cc(N(C)C)ccc2O[C@@H](C)CCCCO[C@@H]1CN(C)Cc1ccc(C(=O)O)cc1	none (no result: MITF act, Wnt bcat act)
CCn1ccc(=N)cc1	C2C12 statin 113
O=C(C[C@H]1C=C[C@H](NC(=O)Cc2ccccn2)[C@H](CO)O1)NCCCN1CCOCC1	none (no result: MITF act, Wnt bcat act)
C[C@@H]1CCCCO[C@@H](CN(C)S(=O)(=O)c2cn(C)cn2)[C@H](C)CN([C@@H](C)CO)C(=O)c2cc(NC(=O)c3ccccc3)ccc2O1	none (no result: MITF act, Wnt bcat act, C2C12 statin)
c1ccc(-n2cnnc2SCc2nc3ccccc3s2)cc1	Wnt bcat act 51 (no result: MITF act)
CN1CCN(C(=O)C[C@H]2C[C@H]3c4cc(NC(=O)NC5CCCC5)ccc4O[C@H]3[C@H](CO)O2)CC1	none (no result: MITF act, Wnt bcat act)
C[C@H]1CN([C@@H](C)CO)C(=O)c2cccc(N(C)C)c2O[C@@H]1CN(C)Cc1ccc(C(=O)O)cc1	none (no result: MITF act, Wnt bcat act)
O=C(NC(=S)NCCc1ccccc1)c1ccccc1	esBAF inh 67
Cc1ccc(-c2cn3c(n2)SCC3)cc1	Wnt bcat act 65
Cc1noc(C)c1NC(=O)Nc1cccc2c1O[C@H](CN(C)S(=O)(=O)c1ccc(F)cc1)[C@@H](C)CN([C@H](C)CO)C2=O	C2C12 statin 81!
CCCOc1ccc(-c2cnc(N)s2)cc1	MITF act 88, esBAF inh 76
O=C(Nc1cc(F)ccc1F)N1CCCCN2[C@@H](CO)[C@H](c3ccc(-c4cccnc4)cc3)[C@@H]2C1	none (no result: MITF act, Wnt bcat act)
N/C(=N\OC(=O)c1ccc(F)cc1)c1cccc([N+](=O)[O-])c1	MITF act 87
CO[C@@H]1CN(C)C(=O)c2ccc(NC(=O)c3cccc(F)c3)cc2OC[C@@H](C)N(CC2CC2)C[C@@H]1C	none (no result: MITF act, Wnt bcat act)
O=C(/C=C/Nc1cccc(O)c1)c1ccccc1	Wnt bcat act 48
O=C/C(=C\Nc1ccccn1)c1nc2cc(Cl)ccc2o1	esBAF inh 47 (no result: C2C12 statin)
O=C(c1cc(-c2ccc(Cl)cc2Cl)on1)N1CCCCCC1	Wnt bcat act 33
